Source: PubChem BioAssay (National Center for Advancing Translational Sciences (NCATS))
D3 ag – agonists of human D3 dopamine receptor. P35462. D3R DiscoveRx beta-arrestin cells, luminescence, 90 min. hit rate 0.58% among 410,000. max activation, %; in the data active means max activation above about 30%; further: 0% is about no effect
Target sequence (P35462 whole entry, looked up): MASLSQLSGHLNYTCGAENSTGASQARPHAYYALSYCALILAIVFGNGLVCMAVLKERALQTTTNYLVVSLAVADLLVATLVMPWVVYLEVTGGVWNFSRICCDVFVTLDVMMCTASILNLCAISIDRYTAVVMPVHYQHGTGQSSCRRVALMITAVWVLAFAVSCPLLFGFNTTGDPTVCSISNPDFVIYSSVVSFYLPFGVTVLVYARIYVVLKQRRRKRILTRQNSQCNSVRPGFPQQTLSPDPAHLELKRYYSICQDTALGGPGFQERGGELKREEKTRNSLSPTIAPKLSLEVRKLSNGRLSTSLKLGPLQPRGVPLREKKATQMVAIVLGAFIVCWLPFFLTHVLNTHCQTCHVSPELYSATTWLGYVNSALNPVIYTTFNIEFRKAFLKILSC
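Cells at 1500/well, incubated overnight, then treated with pinned compounds (dopamine as control) for 90 min at 37 degrees C. DiscoveRx reagent added for 30 - 60 minutes at room temperature; luminescence read.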
DRD3 antagonist – blocks the human D3 dopamine receptor | P35462 | D3R cells, DiscoveRx beta-arrestin luminescence, antagonist mode; active compounds read low | max response, negative = inhibition, % | hit rate 2.5% among 360,000 | AID 652054; in the data active means max response below about -50%; inconclusive means no clear call, values can overlap the other calls; further: on the % scale 0 is the no-effect control and ±100 the full control effect
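Cells expressing the human receptor were seeded at 1500 cells/well, incubated overnight at 37 degrees C in 5% CO2, then exposed to library compounds with dopamine controls for 90 minutes at 37 degrees C before luminescent detection.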
a7 integrin act – integrin-mediated muscular dystrophy alleviation activation; alpha7betagal myoblasts, beta-gal FDG fluorescence, 48 h; Potency, µM (top dose mostly 38.3 µM), inactives show at the top dose activation, actives largely listed as activators; hit rate 0.064% among 350,000; AID 624291; active means well fitted activation curve with a large enough effect; inconclusive means small, poorly fitted or top-dose-only effect; inactive means no such curve, though single readings can be large or run the other way;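 further: potency means the concentration at half of the fitted maximal effect; 100% = response of the positive control SU9516; nearly all actives have a fitted effect of over 60% in size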
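Alpha7betagal+/- myoblasts (passage 13) were plated 16-24 hr, then exposed to compounds (1:260 dilution of DMSO stock) for 48 hours at 37C. After MPER lysis, β-galactosidase reporter activity was read as FDG fluorescence (ex 480/em 540) after 30 minutes.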
The depositor's hits bear a star; ? = inconclusive; nt = not tested or not shown; ! = repeats disagree; [ ] = dose if it differs, or a comment. Only some compounds are listed: those with a hit (about 2.9% of all), similar ones and a draw of the others.

SMILES | D3 ag | DRD3 antagonist | a7 integrin act
Cn1c(-c2c(N)n(CCc3ccccc3)c3nc4ccccc4nc23)nc2ccccc21 | 46.3* | 23.5 | -46.2%
COCCNCCOc1ccccc1-c1ccccc1 | -10.3 | -82.6* | -2.4%
CNc1nc(NCc2ccccc2)c2sccc2n1 | 6.0 | 7.4 | nt
CCCc1nnc(SCC(=O)N2CCCCC2C)n1CC1CCCO1 (centres undefined) | 1.8 | -64.7* | 18.2%
COc1ccc(C(=O)N2CCc3cc4c(cc3C2C)OCCCO4)cc1 (centres undefined) | 44.1* | -20.4 | 0.9%
CN(C(=O)CSc1nc(O)cc(=O)n1-c1ccccc1F)c1ccccc1 | 5.3 | 17.5 | -2.0%
COc1ccc2cc3cc(C(=O)NCCN4CCc5ccccc5C4)oc3nc2c1 | -12.6 | ? | 0.0%
O=C(c1ccc(Cl)cc1)N1C2C=CC(C2)C1(C(F)(F)F)C(F)(F)F (centres undefined) | 0.3 | 14.8 | -4.3%
CCn1cc(C(=O)N[C@H](C(=O)NCCCO)C(C)C)c(=O)c2cc3c(cc21)OCO3 | 4.7 | 10.2 | -11.8%
COc1ccc(NC(=S)Nc2ccccc2)cc1 | 5.9 | 3.7 | -32.3%
CC(C)CNC(=O)C(=O)NCCC1CCCCN1S(=O)(=O)c1cccs1 (centres undefined) | -1.5 | 4.5 | 3.0%
CC(=O)c1ccc(N2CCN(C(=O)CCCCn3c(=O)[nH]c4ccsc4c3=O)CC2)cc1 | 7.1 | nt | nt
CCCCCCCCN1CC(Cc2cc3ccccc3c3ccccc23)N(c2ccccc2)c2ccccc2C1=O (centres undefined) | -6.4 | 11.1 | nt
CCCCCCCCCC[N+](C)(C)CC/C=C1/c2ccccc2Sc2ccc(Cl)cc21 | -2.1 | -113.2* | -56.6%
O=C(OCc1cc(=O)n2nc(C3CC3)sc2n1)c1cccc(NC(=O)c2ccccc2Cl)c1 | 6.5 | nt | nt
CN1CC(=O)N2C(c3cccc([N+](=O)[O-])c3)c3[nH]c4ccccc4c3C[C@H]2C1=O (some centres undefined) | -4.2 | -19.7 | 0.0%
COc1cc(C(CCN2CCOCC2)c2c(OC)cc(OC)c3c2OC(=O)CC3c2ccc(N(C)C)cc2)cc(OC)c1OC (centres undefined) | -34.0 | -6.2 | 32.9%
CCOc1ccccc1C(=O)Nc1nc2c(s1)CC(C)CC2 (centres undefined) | 4.6 | nt | nt
O=C(COC(=O)CCc1c[nH]c2ccccc12)Nc1ccccc1 | -0.1 | ? | -7.2%
O=C(CCCC(=O)c1ccccc1)NCCc1ccccc1F | 4.5 | -6.7 | 3.0%
CCCCC[C@@H](C)N1C[C@H](COCc2ccccc2)Oc2cc(N3CC[C@@H](N(C)C)C3)ccc2S1(=O)=O | -3.2 | 23.6 | nt
CCN(CCCNC(=O)c1cc2c(-c3cccc(OC)c3)nn(C)c2s1)Cc1ccccc1 | -19.8 | -53.9* | -52.0%
CCOc1ccc(NS(=O)(=O)c2ccc(C(=O)N3CCN(C(C)=O)CC3)cc2)cc1 | -2.2 | -0.2 | 13.5%
CC(=O)Nc1nc2ccccc2n1Cc1ccc(Cl)cc1 | 4.1 | 13.6 | -3.2%
CCn1c(CC2C(=O)N(C)c3ccc(Br)cc32)nc2ccccc2c1=O (centres undefined) | -18.1 | nt | nt
SMILES | D3 ag | DRD3 antagonist | a7 integrin act
O=C(NCCc1cccc(Cl)c1)c1ccc(OC2CCN(Cc3ccccn3)CC2)cc1 | -18.5 | -58.7* | -62.1%
CN(C)CCn1c(NC(=O)c2ccc(Cl)cc2)nc2ccccc21 | -24.2 | -57.2* | -38.7%
O=C(/C=C/c1ccc(Cl)cc1)NC1CCS(=O)(=O)C1 (centres undefined) | 0.9 | 0.0 | -22.7%
CC[C@H](C)C(C(=O)N1CCN(C(=O)OC(C)(C)C)CC1)n1cc(C(CC(C)C)NC(=O)OC(C)(C)C)nn1 (some centres undefined) | 5.7 | 20.9 | 6.6%
COc1ccc(NC(=O)N(C)C[C@H]2Oc3c(NC(=O)c4nc5ccccc5s4)cccc3C(=O)N([C@@H](C)CO)C[C@H]2C)cc1 | 22.1 | 0.0 | -4.1%
O=C(NC1CC1)C1=C[C@@H](c2c[nH]c3ccccc23)C[C@@H](OCc2ccc(CO)cc2)O1 | -21.6 | -52.6* | 6.4%
CC(C)[C@H](NC(=O)C1CCN(S(=O)(=O)c2ccccc2)CC1)C(=O)NCc1ccccn1 | 1.7 | -2.3 | 32.9%
CCCCOC(=O)CN1C(=O)c2ccc(C(=O)OCCCC)cc2C1=O | 2.5 | 24.0 | -13.9%
Cc1ccc(SCc2cc(=O)[nH]c(Nc3nc(C)c4cccc(C)c4n3)n2)cc1 | -7.4 | -84.5* | 6.5%
CCCCCOc1ccc(Cn2c(=O)oc3ccccc32)cc1 | -0.4 | nt | nt
Cc1nc2ncnn2c(N2CCN(C(=O)c3cccc(F)c3)CC2)c1Cc1ccccc1 | 5.7 | 20.7 | -34.9%[7.66 µM]
c1ccc(-c2noc(CN3CCN(c4cnccn4)CC3)n2)cc1 | 12.0 | 0.6 | -14.4%
COC(=O)CSc1nnc(CNS(=O)(=O)c2ccc(Br)cc2)n1C | 5.1 | -10.0 | 10.1%
Cc1ccc(S(=O)(=O)N2CC3(C)CN(S(=O)(=O)c4ccc(C)cc4)CC(C)(C2)C3)cc1 | 31.0* | 19.4 | -21.5%
CC(=O)Nc1ccc(S(=O)(=O)NC(C)C(=O)NCC(c2ccco2)N2CCCCC2)cc1 (centres undefined) | 0.2 | 30.2 | 23.3%
CCC1CCc2[nH]nc(C(=O)O)c2C1 (centres undefined) | -6.9 | -22.3 | 2.5%
COc1ccc(CCNC(=O)Cn2ncc3c(=O)oc4ccccc4c32)c(OC)c1 | -1.0 | nt | nt
CC(=O)/C(C(=N)N1CCN(Cc2ccccc2)CC1)=C(\C)O | -19.5 | -54.3* | -11.7%
CCCNCC1COc2ccccc2O1 (centres undefined) | -43.7 | -69.9* | 14.6%
CC1CC(C)CN(c2nc(N(C)c3ccccc3)nc(N)c2[N+](=O)[O-])C1 (centres undefined) | -1.7 | 0.0 | -4.7%
O=C(Nc1ccncc1)c1cc(-c2ccccc2)nc2ccccc12 | 4.5 | 131.7 | -9.8%
CN1CCN(c2ccc(CNC(=O)C3Cc4c(-c5ccc(Cl)cc5)ccnc4O3)cc2)CC1 (centres undefined) | -27.6 | -55.6* | nt
O=C(c1cccc(S(=O)(=O)N2CCOCC2)c1)N1CCC(Cc2ccccc2)CC1 | 0.7 | -13.5 | 9.5%
C=CCSc1nnc(NC(=O)COc2ccccc2)s1 | 2.5 | -11.0 | 7.6%
Cc1ccc(S(=O)(=O)N(C)c2ccc(C(=O)NCC(c3ccccc3)N3CCCC3)cc2)cc1 (centres undefined) | -15.2 | -64.3* | -31.3%
SMILES | D3 ag | DRD3 antagonist | a7 integrin act
CC1(C(=O)Nc2ccc3c(c2)OCCO3)CSCC(=O)N1C1CCN(Cc2ccccc2)CC1 (centres undefined) | -16.8 | -61.5* | nt
CSCCCNC(=O)c1ccc(OC2CCN(CCc3ccccc3)CC2)cc1 | -19.5 | -85.2* | -41.5%
Cc1cc(C)c(OCCN(C)Cc2ccccc2)c(Br)c1 | -38.2 | -55.8* | -22.1%
COc1ccc(CC(N)c2csc(NC(=O)Nc3ccccc3C(C)(C)C)n2)cc1 (centres undefined) | 3.0 | 7.0 | nt
CCCCCCCCN1C(=O)[C@H](CC(=O)NCCCC)C[C@@]2(C(=O)OC)CCCCC=C12 | 0.1 | 16.7 | nt
COc1ccc(NS(=O)(=O)c2ccc(NC(=S)NC(=O)c3ccc(Br)cc3)cc2)nn1 | -16.5 | -53.1* | 14.2%
CCc1nnc(NS(=O)(=O)c2ccc(NC(=S)NC(=O)c3ccc(Br)cc3)cc2)s1 | -15.5 | -65.4* | 24.9%
Cc1ccc(C)c(N2CCN(CCCNC(=O)c3cnn(-c4ccccc4)c3C3CCN(C(=O)OC(C)(C)C)CC3)CC2)c1 | -22.1 | nt | nt
O=C1CCCN1C(=O)COc1ccccc1[N+](=O)[O-] | 38.1* | -3.4 | 0.0%
O=C(CS(=O)c1ccc(C(F)(F)F)cc1[N+](=O)[O-])Oc1ccc(Cl)cc1 (centres undefined) | -4.3 | -96.5* | -48.5%
COc1ccc(N2C(=O)c3ccccc3C2=O)cc1 | -1.0 | -7.9 | -17.6%
O=C(NCCC1=CCCCC1)c1[nH]c(C(F)(F)F)nc1-c1ccccc1 | 112.2* | -6.1 | nt
